The target in the first assay is YWHAG. Kind of assay: pooled miR-30 sensor sort-seq; sequence = guide strand. The note with it: shRNA.
TTCAGGTAGAACACTTTGCTCT registered a sensor-assay potency score (higher = more potent) of -0.452.
Same read-out and setting: the result for TTAATACTGTCAACTAATCAGA reads -0.755; that for TTACACTGTTCCATGTCTGTAG, 0.201; that for TCCTTCTCTATCTTCTCCCGGT, -0.85.
The same measure, in the same setting: the result for AATACCAGCACAGCTAGCCTGA reads -0.754; that for TGAATCTACAGAACAGTCCAGA, 0.0332.
The same measure, in the same setting: the result for TTCTAAGTCTGTCAGTCTGGGA reads -0.946.
In turn, TTTAAGTTTTCTTTTCATCTGA registered a sensor-assay potency score (higher = more potent) of 0.297.
The same measure, in the same setting: in the case of TTAAGTTTTCTTTTCATCTGAA it was 0.563.

The next assay has as its target YY1AP1. The description is as above. Particulars: shRNA.
In turn, TTTTTCTAGGCCTTGATCTGAG returned a sensor-assay potency score (higher = more potent) of -0.00665.
The same measure, in the same setting: in the case of TTTGCTTCCTTTTCGTGTCGGA it was 0.308.
Same read-out and setting: the result for TTAAGACATATCCTGGTGCTAC reads -0.46; that for TTCCTCTGTAGCATCTTCAGGT, 0.0483.
TTCCATCTTGACAACTTCCTCT had a sensor-assay potency score (higher = more potent) of 0.35.
Still for that read-out and setting: the result for TTCAAACAGATCTTCCATCAGC reads -0.176.
Sequence TGTCAAGAGCTGAACATGCTGC gave a sensor-assay potency score (higher = more potent) of -0.313.
The same measure, in the same setting: the result for TAGAAGGTACTTGTTGTCCTCA reads 0.0643; that for TGTTCTCTGACAATCCTTCTTG, -0.0122; that for TTTAACCTTCTCTACCTCCTTC, 0.0131.
Still for that read-out and setting: in the case of ATGAACTTCCTTACACTGGGGT it was 0.289; in that of TAAAGTTAGCTTGAGGCTCAGC, -0.69.

A further assay concerns the target YY2. The description is as above. Particulars: shRNA.
Sequence TTTGACCTGCATTTGCTTCTGC showed a sensor-assay potency score (higher = more potent) of 0.61.
Still for that read-out and setting: in the case of TTGAGCTCTCAAGAAAAGCTTT it was -0.69; in that of TTGACTGAGCGAACTTCCTGTT, -0.213.
The sequence TAGGGGACCACATAGTCACGGA had a sensor-assay potency score (higher = more potent) of -0.62.
Same read-out and setting: the result for TCAAGTACTCGGAATAATCAGG reads -0.787; that for TCGTCTTCAATGCTATCCGGGA, -0.643.
Same read-out and setting: the result for TACTGGACGCTTTCCGTCGGAA reads -1.27.
Sequence TTCTGCTCCCACTTCCTCGTGC came in with a sensor-assay potency score (higher = more potent) of 0.239.
Same read-out and setting: in the case of TGTCTGAGTCGCAATAGCCCAC it was -0.97; in that of TTGTGTCTGCAACATAAGCATT, -1.56.
Sequence TAGCTGGTTGTCTGAGTCGCAA yielded a sensor-assay potency score (higher = more potent) of -1.47.
Turning to TTTAGTAAATTCTGCCAGCTGT, the sensor-assay potency score (higher = more potent) was -0.34.

Another assay addresses ZBTB24. The description is as above. The note with it: shRNA.
As to TTAACCACAAAGTTTTGTCTAT, the sensor-assay potency score (higher = more potent) is -0.0895.
For TTGGTGGTCAGAGCCTTGCTGC, the sensor-assay potency score (higher = more potent) is -1.29.
Sequence TTAAGAACTGAGCAGTAGCCAG gave a sensor-assay potency score (higher = more potent) of -1.12.
On the same count and under the same terms, the result for TTGTACTTAAAGACCTTGCCAC reads -0.0819; that for TTAAATTCTGCAGTTGCTCTGG, 0.17; that for TTGGAAGTCTGTGTAAGCCTTT, -0.108.
On the same count and under the same terms, in the case of TTGCTGTATCGACTCTGGCTTG it was -0.983.

The record behind these values is the OligoGym collection.
Note: reference of the scale not given here.
